The list is not random: actives were taken first. Their share in the collection is about 7.8%.
Lassa entry inh: Lassa virus entry inhibition. Lassa virus pseudotype entry inhibition, cell reporter. Potency, µM (series often up to 37.9 µM), inactives show top-dose activity change, negative = inhibition, usual class: inhibitors. 300,000 tested, 1.2% active; calls by dose curve; tested in HEK293 cells; further: potency means the concentration at half of the fitted maximal effect; nearly all actives have a fitted effect of over 50% in size
Marburg entry inh: Marburg virus entry inhibition. Marburg virus pseudotyped entry inhibition, cell reporter. 300,000 tested, 1.8% active. Potency, µM (doses to about 37.8 µM), for the others: top-dose activity change, negative = inhibition, actives largely listed as inhibitors; calls by dose curve; tested in HEK293 cells; further: potency means the concentration at half of the fitted maximal effect
HCV inhibitor: HCV inhibition; Huh7.5.1 HCVcc-Cre infection, luciferase reporter, 44 h; Potency, µM (highest dose often 41.8 µM), without a hit: at the top dose activity change, negative = inhibition, most hits filed as inhibitors; 340,000 tested, 3.4% active; AID 651820; active means well fitted inhibition curve with a large enough effect; inconclusive means small, poorly fitted or top-dose-only effect, or another doubt; inactive means no such curve, though single readings can be large or run the other way; further: potency means the concentration at half of the fitted maximal effect
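A cell-based infection assay in which seeded cells (1,000 per well) receive test compound after 4 h, are inoculated with HCVcc-Cre at approximately 0.5 moi, and are incubated 44 h before luminescence detection.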
Vaccinia mCherry: vaccinia inhibition (mCherry reporter); AID 720579; Potency, µM (top dose mostly 36.5 µM), inactives show at the highest dose activity change, negative = inhibition, usual class: inhibitors; Vaccinia virus mCherry reporter infection, fluorescence; 310,000 tested, 0.63% active; calls by dose curve; tested in A549 cells; further: potency means the concentration at half of the fitted maximal effect; nearly all actives have a fitted effect of over 35% in size
HCMV antiviral: human cytomegalovirus inhibition; AID 1259415; activity change, negative = inhibition, % at 57.5 µM; HFF cells, HCMV-luciferase reporter, 72 h; hits give low values; 410,000 tested, 4.5% active; in the data active means activity change below about -60%; inconclusive means no clear call, values can overlap the other calls; inactive means above about -39%
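Luciferase read-out from HCMV-luciferase-infected HFFs (MOI 1 PFU/cell) 72 h post infection at 37C; compounds added after 16 h cell attachment; activity normalized between buffer-only basal and Salinomycin (10uM) inhibitor controls.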
Vaccinia Venus: inhibitors of vaccinia virus (Venus reporter) | Potency, µM (highest dose often 36.5 µM), for the others: top-dose activity change, negative = inhibition, hits mostly inhibitors | Vaccinia virus Venus reporter expression, fluorescence | 330,000 tested, 0.46% active; calls by dose curve; tested in A549 cells; further: potency means the concentration at half of the fitted maximal effect; nearly all actives have a fitted effect of over 30% in size
* = called active by the depositor; i = inactive; ? = inconclusive; nt = no result shown; + = active, no number; ! = not active in a repeat; [ ] = remark or other dose. On the % scale 0 is the no-effect control and ±100 the full control effect.

SMILES	Lassa entry inh	Marburg entry inh	HCV inhibitor	Vaccinia mCherry	HCMV antiviral	Vaccinia Venus
Cc1ccc(C(=O)/C=C/c2cn(CC(O)CN3CCc4ccccc43)c3ccccc23)cc1 (stereo not drawn)	?	?	nt	-14%	-74*	-14%
COc1ccc(NC(=O)CSc2nc(-c3cc(OC)c(OC)c(OC)c3)[nH]c2-c2ccc(F)cc2)cc1	-24%[46.1 µM]	?	nt	-20%	128	-24%
COc1ccc(NC(=O)CSc2nncn3c2cc2occc23)c(OC)c1	16%[46.1 µM]	nt	nt	-9%	-37	-2%
CN(C)S(=O)(=O)Oc1ccc(Cl)cc1C(=O)Nc1cccc(C(F)(F)F)c1	-7%	-19%	11µM*	nt	146	nt
Cc1ccc(-c2noc(CN(C3CCCCC3)S(=O)(=O)c3ccc(C)cc3)n2)cc1	-15%[46.1 µM]	-25%[46.1 µM]	nt	-17%	?	-24%
CC#C[C@]1(O)CC[C@H]2[C@@H]3CCC4=CC(=O)CCC4=C3[C@@H](c3ccc(N(C)C)cc3)C[C@@]21C	8.2µM*!	10µM*!	35µM*!	-6%	114	-14%
FC(F)(F)c1ccc(C2=Nc3ccccc3NC(c3cccs3)=N2)cc1	10%[46.1 µM]	-9%[46.1 µM]	nt	-17%	22	-18%
CC(=O)c1cc(-c2ccccc2)n(CC(=O)Nc2ccc(C)cc2C)c1C	3%[46.1 µM]	nt	nt	-16%	+	-11%
CCN(CCO)c1ccc(Nc2cc(-c3ccc(-c4ccccc4)cc3)ncn2)cc1	nt	nt	nt	32µM*	-8	-25%
CC(C)(CS(=O)(=O)[O-])NC(=O)CC[N+](C)(C)CCO	3%	2.8µM*	-1%	-17%	61	-8%
O=C1Nc2cc(C(=O)NCCCN3CCCC3)ccc2S/C1=C/c1cccc(Cl)c1	nt	nt	nt	?	82	?
CC(C)Cn1c(N)c(C(=O)COC(=O)c2ccccc2Cl)c(=O)n(C)c1=O	nt	nt	?	0%	-17	-18%
CCNC(=O)C1(C)CCN1CCS(=O)(=O)c1ccc(C)cc1 (stereo not drawn)	nt	nt	nt	-8%	-102*	-4%
CCOC(=O)c1ccc(S(=O)(=O)N2CCC(C(=O)N3CCN(c4ccccc4OC)CC3)CC2)cc1	-13%	-19%	10µM*	?	4	?
CC(CCN1CCCc2nc(C)c(C)cc21)=NOC[C@@H](O)[C@H]1O[C@@H]2OC(C)(C)O[C@H]2[C@@H]1O	?	-8%[14.2 µM]	nt	nt	nt	nt
CC(C)[C@@H]1CC[C@@H](C)C[C@H]1OC(=O)C[n+]1cc(-c2ccc(Cl)cc2)n2c1CCCCC2	?	?	-15%	i	-97*	-24%
O=C(c1cnccn1)N1CC(=O)N2[C@H](C1)[C@@H](c1ccc(Br)cc1)[C@@H]2CO	nt	nt	nt	nt	-4	nt
CCn1c(/N=C/c2ccccc2NS(=O)(=O)c2ccc(C)cc2)nc2ccccc21	11µM*	?	31%	i	nt	-11%
CCOc1ccc(N2CC(c3nc4ccccc4n3CCCOc3ccc(OC)cc3)CC2=O)cc1 (stereo not drawn)	?	-20%[46.1 µM]	nt	-15%	-2	-6%
CCOC(=O)c1nnn(CC(=O)Nc2cc(F)ccc2F)c1C(=O)OCC	19%	15%	4%	-10%	23	-1%
CCC(C(=O)Nc1ccccc1OC)n1c(C(=O)OC)cc2sc(Cl)cc21 (stereo not drawn)	nt	-50%[46.1 µM]	nt	-7%	15	-7%
COc1ccc(-n2c(=S)[nH]c3cc(C(=O)NCCCN4CCCC4=O)ccc3c2=O)cc1OC	-12%	-13%[46.1 µM]	15%	-13%	-99*	-8%
C(=Cc1cnc2ccccc2n1)c1ccc2c(c1)OCO2	nt	nt	nt	?	-81*	-25%
CC1Oc2ccccc2C=C1/C=N/Nc1ccc(C(=O)O)cc1 (stereo not drawn)	nt	nt	2%	13µM*	8	-22%
Cc1ccccc1-c1cc(C(=O)Nc2sc(C(=O)OC(C)C)c(C)c2C#N)c2ccccc2n1	?	12µM*	13µM*	nt	-101*	nt
SMILES	Lassa entry inh	Marburg entry inh	HCV inhibitor	Vaccinia mCherry	HCMV antiviral	Vaccinia Venus
Cc1cccn2c(CNCC3OCCc4ccccc43)c(C(=O)N3CCCCC3)nc12 (stereo not drawn)	-38%	10µM*	9%	i	?	9%
COc1ccc(CN(C)Cc2c(O)ccc3cc(Br)ccc23)cc1OC	4%[46.1 µM]	?	-4%	?	-66*	-14%
C/C(=N\Nc1cc(C)nc(-c2ccccc2O)n1)c1ccccc1	10%[46.1 µM]	-26%[46.1 µM]	?	?	?	-18%
CC(=O)Nc1c(C(=O)Nc2cccc(C)c2)nnn1-c1ccc(C)cc1	?	16%[46.1 µM]	nt	-22%	-62*	-22%
Cc1nc2sccn2c1CN1CCC2(CC1)CC2C(=O)Nc1ccc2c(c1)OCO2 (stereo not drawn)	nt	nt	nt	-14%	nt	-9%
CCCC(=O)NC(c1ccc(OCC)cc1)c1ccc(OC)c(OC)c1 (stereo not drawn)	-2%	-24%	-12%	-14%	-37	-2%
CCN1CCN(C(c2ccccc2Cl)c2c(O)cc(C)n(CCOC)c2=O)CC1 (stereo not drawn)	-2%[46.1 µM]	nt	nt	-8%	0	0%
Fc1cccc(-n2ncc(-c3nnnn3-c3ccccc3)c2C(F)(F)F)c1	?	-2%	?	nt	-24	nt
CCc1c(C)c2ccc(O)c(CN3CCN(c4ccc(F)cc4)CC3)c2oc1=O	5%[46.1 µM]	1%[46.1 µM]	nt	-27%	?	-19%
CCOc1cccc(C(=O)Nc2cc(C)c(O)c(-c3nc4ncccc4o3)c2)c1	-11%[46.1 µM]	4%[46.1 µM]	nt	-23%	-24	-23%
COCC1CCN(C(=O)c2cc(COc3ccc4c(c3)CCCC4)on2)C1 (stereo not drawn)	?	21%	?	-1%	28	-15%
COc1ccccc1NS(=O)(=O)c1cc(N/C(=N\S(=O)(=O)c2ccccc2)c2ccc(F)cc2)ccc1Cl	?	?	35µM*	-4%	-5	-21%
FC(F)(F)c1cccc(NC(=S)NCc2ccccc2)c1	?	0%	-11%	nt	-73*	?
O=C(Nc1ccc2c(c1)CCCN2C(=O)c1cccs1)c1c(F)cccc1Cl	nt	nt	?	nt	-79*	nt
Cc1ccc(NC(=O)Cn2c(=O)n(CCCCC(=O)NCCc3ccc(Cl)cc3)c(=O)c3ccccc32)cc1	7%[46.1 µM]	-23%[46.1 µM]	nt	i	?	-14%
O=C(CCCCCn1c(=O)[nH]c2ccsc2c1=O)NCc1ccccc1	11%[46.1 µM]	?	nt	-10%	18	-2%
COC(=O)C1=C(C)N(Cc2cccc(C(F)(F)F)c2)C(=NCc2ccc(C(F)(F)F)cc2)NC1c1cccc(F)c1 (stereo not drawn)	nt	nt	nt	nt	-99*	nt
COc1ccccc1C(CCNCc1ccccc1)c1ccc(OC(C)C)cc1 (stereo not drawn)	nt	nt	?	nt	-102*	nt
CCN(CC)CCNC(=O)c1nn(-c2ccc(Cl)cc2)c2c1CCc1cc(OC)ccc1-2	?	?	?	?	-25	13µM*
CN1OC(C)(CC(=O)NCCc2ccccc2)N=C1c1ccccc1F (stereo not drawn)	nt	nt	nt	nt	37	nt
O=S(=O)(NC1CCCC1)c1ccc(S(=O)(=O)N2CCCN(Cc3ccccc3)C2)cc1	?	5.8µM*	?	nt	-23	nt
CN1/C(=C\C(=S)NC(=O)c2cccc(Br)c2)C(C)(C)c2ccccc21	-1%	?	11µM*	i	-96*	34%
CCOC(=O)/C=C/[C@@H](CCC(=O)OC)NC(=O)C(F)(F)F	nt	nt	nt	nt	-16	nt
Cc1cc(Nc2cccc(C(F)(F)F)c2)nc2ccc(NC(=O)Cc3ccc(Cl)cc3)cc12	-27%[46.1 µM]	nt	nt	-27%	-103*	?
